{"source": "the supplement of paper PMC3334620", "note": "The full ranking holds about 33,000 sequences; the median of “E-score (-0.5 to 0.5)” is about -8e-05, and the highest 2% start at about 0.23. This is one part of a sample in which the highest values are shown more often than they occur."}
{"biological_target": "T1, Nrg2 (UniProt P38082)", "T1 sequence": "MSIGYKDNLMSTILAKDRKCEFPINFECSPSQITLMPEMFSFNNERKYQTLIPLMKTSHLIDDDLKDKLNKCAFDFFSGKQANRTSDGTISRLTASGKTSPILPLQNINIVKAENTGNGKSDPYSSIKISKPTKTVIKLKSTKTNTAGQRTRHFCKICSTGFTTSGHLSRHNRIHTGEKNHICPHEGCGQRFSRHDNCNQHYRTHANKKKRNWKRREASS", "assay": "PBM E-score (8-mer binding enrichment) (E-score (-0.5 to 0.5)); higher = stronger / more preferred TF binding", "settings": "protein concentration: 100 nM; construct: GST-full length", "summary_of_the_method": "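PURExpress in vitro transcription/translation supplied GST-tagged yeast transcription factors, either full-length or DNA-binding domain. Applied at about 100-200 nM to universal all-10-mer Agilent arrays double-stranded by primer extension, the bound protein was detected with fluorescent anti-GST. E-scores, modified Wilcoxon-Mann-Whitney statistics, were given by the Universal PBM Analysis Suite to ungapped eight-base words pooled with their reverse complements after masliner normalisation.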"}
{"sequence": "ACTGCTCC", "PBM E-score": 0.0162}
{"sequence": "CGTCCTTA", "PBM E-score": -0.0686}
{"sequence": "AGTTGATC", "PBM E-score": 0.137}
{"sequence": "CCCTGAGA", "PBM E-score": 0.235}
{"sequence": "GCTGTGTA", "PBM E-score": -0.051}
{"sequence": "CATACTAC", "PBM E-score": 0.151}
{"sequence": "AGCAGCCA", "PBM E-score": 0.0226}
{"sequence": "AAGGCCTC", "PBM E-score": -0.0691}
{"sequence": "GCGACAGA", "PBM E-score": 0.238}
{"sequence": "ATTATACG", "PBM E-score": 0.252}
{"sequence": "ACCGCGCC", "PBM E-score": 0.00956}
{"sequence": "GGACCCTA", "PBM E-score": 0.305}
{"sequence": "ATACCCTA", "PBM E-score": 0.119}
{"sequence": "CAGCCTAG", "PBM E-score": 0.0198}
{"sequence": "ATAAATCA", "PBM E-score": 0.0708}
{"sequence": "ACAGGGCA", "PBM E-score": 0.195}
{"sequence": "GACCCCTA", "PBM E-score": 0.151}
{"sequence": "ACCGCAAC", "PBM E-score": 0.269}
{"sequence": "AGCAAATC", "PBM E-score": 0.147}
{"sequence": "CACATACA", "PBM E-score": -0.0126}
{"sequence": "CAGTGAAC", "PBM E-score": 0.248}
{"sequence": "CCGCCAGA", "PBM E-score": -0.0239}
{"sequence": "ATGGAATA", "PBM E-score": 0.235}
{"sequence": "CCGGGTCC", "PBM E-score": -0.171}
{"sequence": "CTTGCGTC", "PBM E-score": -0.00183}
{"sequence": "AATTAGTA", "PBM E-score": 0.23}
{"sequence": "TATCCTGA", "PBM E-score": 0.202}
{"sequence": "ATATTGCA", "PBM E-score": 0.113}
{"sequence": "CATTCGTA", "PBM E-score": -0.0996}
{"sequence": "AACAAAGG", "PBM E-score": 0.0899}
{"sequence": "CCCGACAG", "PBM E-score": -0.165}
{"sequence": "CCGCGCTC", "PBM E-score": 0.0292}
{"sequence": "CTCTCTTA", "PBM E-score": -0.0805}
{"sequence": "ACTCCAGC", "PBM E-score": -0.0193}
{"sequence": "AATCGAGT", "PBM E-score": 0.0016}
{"sequence": "ATGCATCG", "PBM E-score": 0.0353}
{"sequence": "CGCAACTA", "PBM E-score": 0.244}
{"sequence": "ATCTGCGG", "PBM E-score": 0.229}
{"sequence": "AGTAGGTC", "PBM E-score": -0.219}
{"sequence": "AATTCAGT", "PBM E-score": -0.0207}
{"sequence": "AACACTAC", "PBM E-score": 0.0505}
{"sequence": "CTGGAATA", "PBM E-score": 0.193}
{"sequence": "GCGCACAA", "PBM E-score": 0.195}
{"sequence": "ACTCGCCT", "PBM E-score": 0.063}
{"sequence": "CAGCGCGC", "PBM E-score": 0.21}
{"sequence": "CTTAACGA", "PBM E-score": 0.123}
{"sequence": "AAATATAA", "PBM E-score": 0.161}
{"sequence": "AAACAATA", "PBM E-score": 0.261}
{"sequence": "AAGATACA", "PBM E-score": 0.171}
{"sequence": "ACCCTGGA", "PBM E-score": 0.279}
{"sequence": "ATTGCGTC", "PBM E-score": 0.237}
{"sequence": "AGGGGGCC", "PBM E-score": -0.189}
{"sequence": "AATATCGA", "PBM E-score": 0.244}
{"sequence": "ACGAATGA", "PBM E-score": 0.156}
{"sequence": "ACGCGCGG", "PBM E-score": 0.192}
{"sequence": "TATCCGAA", "PBM E-score": -0.0137}
{"sequence": "CGGACCTA", "PBM E-score": 0.0604}
{"sequence": "CCGCAGAA", "PBM E-score": 0.245}
{"sequence": "CCCTCATC", "PBM E-score": -0.0723}
{"sequence": "CTAGTACA", "PBM E-score": 0.0576}
{"sequence": "CCAAAGCA", "PBM E-score": 0.119}
{"sequence": "AGACCCTG", "PBM E-score": 0.431}
{"sequence": "CCCCTGTC", "PBM E-score": -0.151}
{"sequence": "AATCGATA", "PBM E-score": 0.158}
{"sequence": "ATCAATTC", "PBM E-score": 0.107}
{"sequence": "ATTACAGG", "PBM E-score": 0.312}
{"sequence": "ATATGACA", "PBM E-score": 0.244}
{"sequence": "AAGAATGT", "PBM E-score": 0.107}
{"sequence": "GGATTATA", "PBM E-score": 0.24}
{"sequence": "CCTGTATC", "PBM E-score": 0.233}
{"sequence": "GTACGAGA", "PBM E-score": 0.0861}
{"sequence": "GATAAGAA", "PBM E-score": 0.0876}
{"sequence": "CAAACCAA", "PBM E-score": 0.214}
{"sequence": "CGAATTAA", "PBM E-score": 0.175}
{"sequence": "AGTAGATC", "PBM E-score": -0.0113}
{"sequence": "ATATCAAG", "PBM E-score": 0.285}
{"sequence": "AACTGTCC", "PBM E-score": -0.0683}
{"sequence": "CCATATCA", "PBM E-score": 0.00491}
{"sequence": "AAATTGGT", "PBM E-score": 0.268}
{"sequence": "CAGGGCGG", "PBM E-score": -0.0602}
{"sequence": "ATCCCGCA", "PBM E-score": 0.08}
{"sequence": "CATGCTAG", "PBM E-score": -0.00401}
{"sequence": "CGCGACCA", "PBM E-score": 0.23}
{"sequence": "AAGTAATA", "PBM E-score": -0.00088}
{"sequence": "AGGCATAT", "PBM E-score": -0.0234}
{"sequence": "TCAACACA", "PBM E-score": 0.235}
{"sequence": "ATCCAGGA", "PBM E-score": -0.0938}
{"sequence": "ACCTACGG", "PBM E-score": -0.376}
{"sequence": "GTGAACGA", "PBM E-score": -0.00481}
{"sequence": "CAAAAGGA", "PBM E-score": -0.0703}
{"sequence": "AATATTAG", "PBM E-score": 0.256}
{"sequence": "CCAACGGA", "PBM E-score": -0.031}
{"sequence": "GGGGTCAC", "PBM E-score": -0.0806}
{"sequence": "ATCTCAAC", "PBM E-score": 0.158}
{"sequence": "ACATATAA", "PBM E-score": 0.211}
{"sequence": "TCAGACAA", "PBM E-score": 0.0781}
{"sequence": "GAACCCCC", "PBM E-score": -0.322}
{"sequence": "CAAGGGTG", "PBM E-score": 0.0522}
{"sequence": "CAAGCGCA", "PBM E-score": 0.363}
{"sequence": "GGACCCCA", "PBM E-score": 0.236}
{"sequence": "CTATCGAC", "PBM E-score": -0.166}
{"sequence": "CGGAACAA", "PBM E-score": 0.122}
{"sequence": "GGGACCTA", "PBM E-score": 0.245}
{"sequence": "GAGCTACA", "PBM E-score": -0.114}
{"sequence": "CCTTAGTC", "PBM E-score": -0.119}
{"sequence": "TACCCTCA", "PBM E-score": 0.00099}
{"sequence": "CAATTGCA", "PBM E-score": -0.0952}
{"sequence": "GCTCGAAC", "PBM E-score": 0.191}
{"sequence": "AGCGTCGA", "PBM E-score": 0.244}
{"sequence": "CCCTGTAC", "PBM E-score": 0.208}
{"sequence": "ACCGAACC", "PBM E-score": -0.254}
{"sequence": "CTAGGGTC", "PBM E-score": 0.188}
{"sequence": "AGTATTAG", "PBM E-score": 0.273}
{"sequence": "ACCCTAAC", "PBM E-score": 0.116}
{"sequence": "CTTGGTCA", "PBM E-score": 0.138}
{"sequence": "AACCCGAA", "PBM E-score": 0.0237}
{"sequence": "GAGACGGC", "PBM E-score": -0.0458}
{"sequence": "AAATCTTG", "PBM E-score": 0.0495}
{"sequence": "ACCCCTCA", "PBM E-score": 0.0629}
{"sequence": "ACCCTGCT", "PBM E-score": 0.0589}
{"sequence": "AAGACCCA", "PBM E-score": -0.181}
{"sequence": "AACGTCAC", "PBM E-score": -0.00893}
{"sequence": "ACAGGGAA", "PBM E-score": 0.0579}
{"sequence": "ACACTTCA", "PBM E-score": 0.103}
{"sequence": "AGTGATCA", "PBM E-score": 0.063}
{"sequence": "AAACTATT", "PBM E-score": -0.0651}
{"sequence": "ATTTTGAC", "PBM E-score": 0.232}
{"sequence": "CGACACCA", "PBM E-score": -0.124}
{"sequence": "CTGCTCGA", "PBM E-score": 0.073}
{"sequence": "ACTCATAT", "PBM E-score": -0.028}
{"sequence": "ATCGTGCC", "PBM E-score": -0.145}
{"sequence": "AGGACCTA", "PBM E-score": 0.114}
{"sequence": "TGGAACAA", "PBM E-score": 0.155}
{"sequence": "CTCCAACA", "PBM E-score": 0.0834}
{"sequence": "CACCTATA", "PBM E-score": -0.032}
{"sequence": "AAAAGCGT", "PBM E-score": -0.0481}
{"sequence": "CTATATAA", "PBM E-score": 0.0499}
{"sequence": "ACCAATAT", "PBM E-score": 0.213}
{"sequence": "CATGGTTC", "PBM E-score": 0.0101}
{"sequence": "ATTATGAC", "PBM E-score": -0.0447}
{"sequence": "GATAGCAA", "PBM E-score": 0.0872}
{"sequence": "TCGCCGAA", "PBM E-score": -0.124}
{"sequence": "GCGCACGA", "PBM E-score": 0.238}
{"sequence": "AACTACAT", "PBM E-score": -0.038}
{"sequence": "ACCTCAAC", "PBM E-score": 0.0405}
{"sequence": "TCAACGGA", "PBM E-score": -0.0313}
{"sequence": "CAGGGATC", "PBM E-score": 0.238}
{"sequence": "ACGGACAA", "PBM E-score": 0.233}
{"sequence": "CGGCCGCA", "PBM E-score": 0.0157}
{"sequence": "AATATATT", "PBM E-score": 0.341}
{"sequence": "ATAGTAAT", "PBM E-score": 0.234}
{"sequence": "AAGGTCCG", "PBM E-score": -0.0532}
{"sequence": "CATATATA", "PBM E-score": 0.205}
{"sequence": "ACCAGTCG", "PBM E-score": -0.149}
{"sequence": "CTGATGAA", "PBM E-score": 0.0121}
{"sequence": "AACAAGTT", "PBM E-score": -0.0278}
{"sequence": "ACCTCCCG", "PBM E-score": -0.177}
{"sequence": "AATCATAT", "PBM E-score": 0.0761}
{"sequence": "ATGAATGA", "PBM E-score": 0.0659}
{"sequence": "ATATATTA", "PBM E-score": 0.245}
{"sequence": "AATAAATT", "PBM E-score": 0.215}
{"sequence": "AGGCTAGC", "PBM E-score": -0.223}
{"sequence": "CTCATAGA", "PBM E-score": -0.061}
{"sequence": "CCCATGGG", "PBM E-score": 0.323}
{"sequence": "ACCGCATA", "PBM E-score": 0.0956}
{"sequence": "AGTATAAA", "PBM E-score": 0.194}
{"sequence": "GGTGGGGA", "PBM E-score": 0.265}
{"sequence": "GGACGCCA", "PBM E-score": -0.149}
{"sequence": "AAAGAGGC", "PBM E-score": -0.228}
{"sequence": "GCGCGCGC", "PBM E-score": 0.415}
{"sequence": "CCTTATCC", "PBM E-score": -0.23}
{"sequence": "CTGACTGA", "PBM E-score": -0.0542}
{"sequence": "ATACTGAC", "PBM E-score": 0.146}
{"sequence": "ATGCGCGA", "PBM E-score": 0.00379}
